Screening data: PubChem, National Center for Advancing Translational Sciences (NCATS)
Most compounds without a hit are left out; they make up all but 18% or so of the library.
TGFb SMAD3 inh: inhibitors of TGF-b signaling | Potency, µM (highest dose often 46.1 µM), actives largely listed as inhibitors | 1.2% of 410,000 active | AID 588855 | HepG2 CAGA-GFP TGF-b/SMAD3 reporter, GFP fluorescence, 18 h; TGF-beta stimulated, 500 pg/mL final; note: nearly all actives have a fitted effect of over 65% in size
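Read-out: total well GFP (ex488/em500-530) summed from mean per-cell fluorescence. Cells: HEPG2 CAGA-GFP, 1% FBS DMEM, 18 h at 37 degrees C with 500 pg/mL final TGF-beta. Unstimulated wells served as the full-inhibition control; stimulated DMSO wells = 0%.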
DT40 TDP1 CPT: growth inhibition of DT40 Tdp1-/-;hTDP1 cells with camptothecin (screen for TDP1 inhibitors); chicken DT40 Tdp1-/-;hTDP1 cells + 20 nM CPT, ATP luminescence, 48 h; Potency, µM (titrated, usually from 46.2 µM), hits mostly inhibitors; 12% of 420,000 active; note: nearly all actives have a fitted effect of over 55% in size
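Chicken DT40 Tdp1-/- cells stably complemented with human TDP1 were seeded at 400 cells/well in medium containing 20 nM camptothecin, exposed to pin-transferred compounds, and grown at 37 °C for at least 48 hr. Viability was read as ATP luminescence.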
HepG2 viability: counter-screen for TGF-b inhibitors: cytotoxicity in HepG2 cells | HepG2 CAGA-GFP viability, ATP luminescence, 18 h | Potency, µM (titrated, usually from 46.1 µM), hits mostly cytotoxic | 0.76% of 410,000 active
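CellTiter-Glo luminescence gave cytotoxicity after 18 hours at 37 degrees C. The cells were HepG2 CAGA-GFP in 1% FBS DMEM, stimulated with 500 pg/mL TGF-beta after compound addition. %Activity was normalised to no-cell wells (complete cell-killing) and DMSO (no toxicity), and curves were fitted and classified.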
TDP1 inh: inhibitors of human tyrosyl-DNA phosphodiesterase TDP1; Potency, µM (highest dose often 130 µM), usual class: inhibitors; recombinant TDP1, AlphaScreen DNA substrate cleavage; Q9NUW8; AID 485290; 0.28% of 350,000 active; note: nearly all actives have a fitted effect of over 40% in size
Target sequence (Q9NUW8 whole entry, looked up): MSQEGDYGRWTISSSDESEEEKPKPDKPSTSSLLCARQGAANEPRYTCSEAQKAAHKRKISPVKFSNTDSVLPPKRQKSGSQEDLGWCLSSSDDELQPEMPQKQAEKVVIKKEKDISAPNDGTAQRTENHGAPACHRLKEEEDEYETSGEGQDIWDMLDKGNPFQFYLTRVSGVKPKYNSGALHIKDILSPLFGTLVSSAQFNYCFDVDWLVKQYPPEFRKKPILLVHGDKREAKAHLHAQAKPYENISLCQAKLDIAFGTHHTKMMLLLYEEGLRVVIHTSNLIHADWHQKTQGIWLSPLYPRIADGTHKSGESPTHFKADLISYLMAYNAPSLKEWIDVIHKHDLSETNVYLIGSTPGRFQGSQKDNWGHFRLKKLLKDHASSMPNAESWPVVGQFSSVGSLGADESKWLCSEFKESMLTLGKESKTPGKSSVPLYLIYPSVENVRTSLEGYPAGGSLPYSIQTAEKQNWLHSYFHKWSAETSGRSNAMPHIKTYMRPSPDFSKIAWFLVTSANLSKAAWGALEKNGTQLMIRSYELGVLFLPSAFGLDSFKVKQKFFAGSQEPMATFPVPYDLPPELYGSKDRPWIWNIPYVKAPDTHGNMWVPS
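AlphaScreen read-out: signal falls as enzyme removes the 3' tyrosine-FITC from a 5'-biotinylated DNA oligo (15 nM, 5 min, RT). Enzyme was E. coli-made recombinant Tdp1 at 1 nM, exposed to compound for 15 min beforehand; beads 10 ug/ml, 10 min.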
TDP1 cell noCPT: qHTS for Inhibitors of human tyrosyl-DNA phosphodiesterase 1 (TDP1): qHTS in cells in absence of CPT; DT40 Tdp1-/- hTDP1 cells, no CPT, ATP luminescence, 48 h; Potency, µM (series often up to 46.2 µM), actives largely listed as inhibitors; 15% of 420,000 active; AID 686978, 2013; note: nearly all actives have a fitted effect of over 55% in size
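Compound effects on proliferation are scored in DT40 Tdp1-/-;hTDP1 cells in the absence of CPT. ATP levels (CellTiter-Glo luminescence) are recorded after a ≥48 hr, 37 °C incubation.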
IL1B secr inh: inhibitors of inflammasome signaling (IL-1 beta secretion); AID 743279; 4.7% of 360,000 active; activity change, % at 57.5 µM; THP-1 LPS/ATP IL-1B secretion, AlphaLISA, 16 h; hits give low values; in the data active = activity change below about -50%; inconclusive = mostly about -30% to -49%
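Secreted IL-1B measured by AlphaLISA bead assay after 16 h compound exposure of THP-1 cells; compounds (final up to 57.5 uM) added 1 h before LPS (250 ng/mL) and ATP (1.25 mM) stimulation; lower signal means less secretion.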
A number is an active result; n = inactive; u = inconclusive; x = no result given; [ ] = dose if it differs, or a comment. Unless noted, calls come from the whole dose curve; as a rule, active = well fitted curve in the direction sought with a large enough effect; inconclusive = small, poorly fitted or top-dose-only effect, or another doubt; inactive = no such curve, though single readings can be large; an effect the other way counts as inactive or inconclusive.

SMILES	TGFb SMAD3 inh	DT40 TDP1 CPT	HepG2 viability	TDP1 inh	TDP1 cell noCPT	IL1B secr inh
O=S(=O)(NCC1CCN(c2ccc(S(=O)(=O)N3CCOCC3)cc2)CC1)c1ccccc1	u	n	n	n	u	n
Cc1ccc(CNC(=O)c2oc3c(c2C)-c2nn(Cc4ccc(Cl)cc4)cc2CC3)cc1	n	10.3µM	n	n	9.2µM	x
Cc1cc(=O)n(-c2ccccc2)n1C	n	n	n	n	n	-66.1
Cc1c(C(=O)O)oc2c1-c1nn(Cc3ccc(Cl)cc3)cc1CC2	x	n	n	n	n	x
O=C(NCCc1ccc(Cl)cc1)c1ccc(CSCc2ccccc2Cl)o1	u	15µM	n	n	16µM	x
Cc1ccc(CNC(=O)CCC(=O)N2CCSc3ccccc32)cc1	u	u	n	n	23.1µM	x
COc1ccc(C(=O)CC(=O)C(=O)Nc2ccccc2Cl)cc1	n	13µM	n	x	10µM	n
N#CC/C(N)=N/Nc1nc2ccccc2nc1Cc1ccccc1	n	n	n	x	n	n
OC(CNc1ccccc1)COc1ccc(OCC(O)CNc2ccccc2)cc1 (stereo not drawn)	u	13µM	n	n	8.2µM	-51
c1cnc(N2CCN(c3ncnc4c3oc3ccccc34)CC2)nc1	x	x	x	n	x	x
O=C(CCNC(=O)c1ccc(Cl)cc1)Nc1ccc(S(=O)(=O)N2CCOCC2)cc1	n	u	n	n	n	n
CC(=O)Nc1ccc(NC(=O)c2nc(S(=O)(=O)Cc3ccccc3)ncc2Cl)cc1	u	0.26µM	n	n	0.46µM	x
CCOC(=O)c1c(C)nn(-c2ccc(NC(=O)/C=C/C(=O)O)cc2)c1C	n	n	n	x	1.5µM	n
COc1ccc(N(C(=O)CCl)C(C(=O)NCCc2ccccc2)c2cccs2)cc1 (stereo not drawn)	u	4.6µM	16µM	n	4.1µM	-108
Cc1nc(S(=O)(=O)Nc2ccccc2C(=O)NCC2CC2)cn1C	n	n	n	n	n	n
Cc1cc(N2C(=O)C(=O)/C(=C(/O)c3ccccc3)C2c2cccs2)no1 (stereo not drawn)	n	n	n	n	n	n
COc1ccc2nc(C)cc(Sc3nc4ccccc4s3)c2c1	u	9.2µM	n	n	9.2µM	-99
CC1=Nc2ccccc2N=C(NC(=O)CSC(=S)N2CCN(C)CC2)C1c1ccccc1 (stereo not drawn)	n	u	n	n	16µM	n
O=C(Nc1ccc(Cl)cc1)c1cc(S(=O)(=O)N2CCc3ccccc32)ccc1F	u	18.4µM	n	n	18.4µM	x
COCCN(C(=O)CSc1nnc(-c2cccc(F)c2)n1N)c1c(N)n(CC(C)C)c(=O)[nH]c1=O	n	n	n	n	n	n
Cc1ccc(Nc2nnc(SCC(=O)c3ccc(O)cc3O)s2)cc1	n	n	n	x	u	n
CC(C)(C)OC(=O)C[C@@H]1C/C=C\C[C@H](CC(=O)N[C@H](CO)Cc2ccccc2)C(=O)N[C@@H](Cc2ccccc2)COC1=O	n	u	n	n	u	n
O=C(Nc1cccnc1)C1CCC(CNS(=O)(=O)c2cccc3nsnc23)CC1 (stereo not drawn)	n	n	n	x	u	n
CCOC(=O)c1cc2c(=O)n3ccccc3nc2n(CC2CCCO2)c1=NC(=O)c1ccc(F)cc1 (stereo not drawn)	n	n	n	n	n	x
CC(C)NC(=O)N1CCC2(CC1)CCN(C(=O)c1cc(C(F)(F)F)cc(C(F)(F)F)c1)CC2	x	n	x	x	u	x
SMILES	TGFb SMAD3 inh	DT40 TDP1 CPT	HepG2 viability	TDP1 inh	TDP1 cell noCPT	IL1B secr inh
CC(C)(C(=O)O)c1ccc(C(O)CCCN2CCC(C(O)(c3ccccc3)c3ccccc3)CC2)cc1 (stereo not drawn)	n	n	n	n	n	n
CCCCOc1ccc(OC(=O)c2cccnc2)cc1	n	21µM	n	n	16µM	n
O=C(Cn1c(SCc2ccc(F)cc2)nc2cccnc21)Nc1ccccc1F	u	u	n	n	26µM	x
CC(C)(C)C1CCc2c(sc(NC(=O)CSc3ncn[nH]3)c2C#N)C1 (stereo not drawn)	u	u	n	n	u	u
CC(=O)O[C@]1(C(C)=O)CC[C@H]2[C@@H]3C=C(Cl)C4=CC(=O)[C@@H]5C[C@@H]5[C@]4(C)[C@H]3CC[C@@]21C	u	u	n	n	21µM	n
O=C1[C@@H]2Cc3c([nH]c4ccccc34)C(c3ccccc3)N2C(=O)CN1CCO (stereo partly drawn)	n	n	n	x	n	n
CCOC(=O)c1ccc(N2C(=O)c3n[nH]c(-c4ccco4)c3C2c2ccc([N+](=O)[O-])cc2)cc1 (stereo not drawn)	u	23µM	n	n	12µM	u
COCc1c(C(=O)N2CCN(c3ccccc3)CC2)cnn1-c1nccc(-c2ccco2)n1	x	n[9.04 µM]	x	x	n	x
Nc1[nH]c(C(=O)c2ccccc2)c(-c2ccccc2C(F)(F)F)c1C(=O)NCCc1c[nH]c2ccccc12	x	u	x	x	u	n
CCOc1cc(NS(=O)(=O)CC)c(OCC)cc1NC(=O)c1ccco1	n	u	n	n	u	n
COc1cc(OC)cc(-c2cc3nc(C)c(CCC(=O)NC(C)CCc4ccco4)c(C)n3n2)c1 (stereo not drawn)	n	u	n	n	16µM	n
Cc1cc(C)c2oc(C(=O)Nc3sc4c(c3C(=O)NCc3ccco3)CCCC4)cc(=O)c2c1	n	n	n	n	n	x
Cc1cc(C)c2c(=O)n3c(nc2c1)C(Cc1ccc(O)cc1)NC(=O)c1cccnc1-3 (stereo not drawn)	u	u	n	x	18µM	n
CCOc1ccc(CN2CCN(CCCc3ccccc3)CC2CCO)cc1 (stereo not drawn)	n	u	n	x	u	-51.7
COc1ccc(C)cc1C(=O)CCC(=O)Nc1ccccc1N1CCOCC1	n	u	n	n	u	n
C=C1CCN(C(C(=O)NCc2ccc(Cl)c(Cl)c2)C(C)C)S(=O)(=O)c2ccccc21 (stereo not drawn)	u	x	n	n	x	x
O=C(CC1C(=O)NCCN1C(=O)Nc1ccc(C(F)(F)F)cc1)Nc1ccc(F)cc1 (stereo not drawn)	u	u	n	x	u	u
Cc1ccc(C2=NN(C(=O)c3ccco3)C(O)(C(F)(F)F)C2)cc1 (stereo not drawn)	n	u	n	n	u	-66
CCOC(=O)C(C(=O)OCC)c1cc(Br)c2noc3c2c1C(=O)c1ccccc1-3	6.3µM	3.7µM	n	n	2.6µM	-89
CCNc1c(NCC)c(=O)c1=O	n	n	n	x	n	n
CCOC(=O)c1c(N/N=C/c2cccnc2)n[nH]c1C	n	13µM	n	n	13µM	n
Cn1c(SCC(=O)N2c3ccccc3CCc3ccccc32)nnc1-c1cc2ccccc2cc1O	u	16.4µM	n	n	14.6µM	u
O=C(CSc1nc2ncc(Cl)cc2[nH]1)Nc1ccccc1-c1ccccc1	u	u	n	n	u	n
